Laboratory results taken from the supplement of paper PMC10681739.

target: RUNX1 (UniProt Q01196); test: RUNX1 binding intensity (PBM fluorescence), RUNX1 alone (arbitrary fluorescence units); higher = stronger binding; conditions: RUNX1 concentration 2 nM; ETS1 concentration 0 nM
Experimental: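 Cooperative gcPBM on 36-bp genomic probes with neighbouring ETS1 and RUNX1 sites. Recombinant human RUNX1 (2 nM) was incubated alone or with ETS1 (25 nM) and detected with anti-RUNX1 antibody plus Alexa488 secondary. Values are medians over 4 replicate spots; the RUNX1+ETS1 data were normalised to the RUNX1-only data. The probes sit in constant array flanks that are not printed.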
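For RUNX1 binding intensity (PBM fluorescence), RUNX1 alone in this document: Full-length recombinant human RUNX1 bound to double-stranded 36-bp genomic probes on a high-density microarray, scored as Alexa488 fluorescence per spot via anti-RUNX1 antibody, median of four replicate spots.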

Chain of RUNX1 (Q01196 whole entry): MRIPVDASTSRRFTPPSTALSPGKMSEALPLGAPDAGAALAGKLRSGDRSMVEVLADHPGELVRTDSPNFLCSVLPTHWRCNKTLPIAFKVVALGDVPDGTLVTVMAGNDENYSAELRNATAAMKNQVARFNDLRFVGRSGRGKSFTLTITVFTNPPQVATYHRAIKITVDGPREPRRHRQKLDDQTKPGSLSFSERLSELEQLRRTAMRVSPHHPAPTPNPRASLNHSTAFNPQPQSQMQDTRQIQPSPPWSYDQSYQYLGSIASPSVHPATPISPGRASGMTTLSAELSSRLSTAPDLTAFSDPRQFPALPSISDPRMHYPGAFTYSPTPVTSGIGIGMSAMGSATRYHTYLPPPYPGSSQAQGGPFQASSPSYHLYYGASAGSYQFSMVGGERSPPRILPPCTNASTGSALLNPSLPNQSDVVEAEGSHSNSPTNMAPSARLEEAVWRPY

Compared with AGGAAACCACAAGTTATTCCCTGCAAAGGTCTTGAT, ACTCACACCACGGAAACTGCGGCTCGGCAGGCTGAG is lower in RUNX1 binding intensity: 3320 for the first, 808 for the second.

First: TGAGTTTTGTTTCCGATTCACCACAGAAGATACTTT
Second: TGAGCACTGAGCACTTCCTGTGGCTTCTGAAGCTCC
The RUNX1 binding intensity of the first is higher: 2230 for the first, 797 for the second.

Compared with ATTTTAGCATTTTCCTGCTCGGAGACCACATGTTTG, GATGACTTCCTCAGTTCAGGGCTATGTGCGGGGGAG is lower in RUNX1 binding intensity: 1170 for the first, 833 for the second.

Compared with TGGGGCCCGGAAGCGCTGGCGCCTTGCGGCCAGAAG, GCACGGCGGAATTTCAAATGGGGTTTTGTGGTTTCT is higher in RUNX1 binding intensity: 707 for the first, 1220 for the second.

First: CGGCGCGGCGGACGTTGCTGCGGTAGGACGTGCCCG
Second: CATCTCGGAAACGGACAGCAAGATCCCGCATTAACA
The RUNX1 binding intensity of the first is lower: 838 for the first, 977 for the second.

First: CCATTTCCCGCCTACCGACCTGCTGCACCGCACGGA
Second: CCCGGCCCAGGAAACTTCAGACTTCACCGCAGCTTC
The RUNX1 binding intensity of the first is higher: 1430 for the first, 1060 for the second.

First: TGCAGCGCATCCTGGGACGTGCGGGCGGTGCATGAG
Second: TGCGACGGAAGCAGGAACTTGCTAACCACAAAACCC
The RUNX1 binding intensity of the first is lower: 727 for the first, 1790 for the second.

Compared with CCTGAAGCTCATGCGGAAAACCCACAAAGGGGTGCC, TTAGATGTGCCTACATCCTGACCTCAAAAACCTCTG is lower in RUNX1 binding intensity: 932 for the first, 791 for the second.

Compared with GAGTTCTCCGCTTCCTTGCGGCCGGCGGGATTAGCC, TACAGCTTCCTTCACCCCACTTGTGGCCTGGGTTAC is lower in RUNX1 binding intensity: 907 for the first, 814 for the second.

Compared with CCGGGCTGCGGAAGGCGGGAATTCTGCGGTTCGCGG, AGAGCCACATCCCGCGCAGAGGACCGCGGCGACCGG is lower in RUNX1 binding intensity: 1230 for the first, 764 for the second.

First: GGGGACCGGAAAGGGAGGGGTGGGCCGCAGGCGCCG
Second: GAAATCCATCACGGATGTGGGCTTTTTGCTCTCATT
The RUNX1 binding intensity of the first is higher: 766 for the first, 760 for the second.

target: RUNX1 (UniProt Q01196); test: TF binding intensity (PBM fluorescence), negative control probe (arbitrary fluorescence units); higher = stronger binding; conditions: not given
Experimental: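 gcPBM negative-control 36-bp genomic probes lacking TF binding sites. Each was incubated with recombinant human ETS1 or RUNX1 alone and detected by antibody fluorescence. Values are medians over replicate spots (4 spots for the ETS1-RUNX1 arrays, 3 for the ETS1-ETS1 array). The probes sit in constant array flanks that are not printed.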

First: GACGAGCCCGGTGGCAGGAAGTGACAGTGAGAAACT (protein concentration 2 nM)
Second: AAGTAAGCCCCGCCCCGGAACGGGCAGAAGTAGAGG (protein concentration 2 nM)
The TF binding intensity of the first is lower: 965 for the first, 1060 for the second.

First: GTCCAGGCAAGAAACAGGAAGTGTGTCATGCACAGA (protein concentration 2 nM)
Second: ACCCCATTTCAGTCATTTCCTGCTGCAACTAAGTCA (protein concentration 2 nM)
The TF binding intensity of the first is lower: 870 for the first, 1070 for the second.

Compared with “ACAGCTGAATTCTCACTTCCTTCGTCTCTGAGCCTG (protein concentration 2 nM)”, “TAACTCTTTGCTATCCTTCCGCTGAGCTTCATCTTC (protein concentration 2 nM)” is higher in TF binding intensity: 874 for the first, 963 for the second.

Compared with “CTCACCAGTCACCCCAGGAAACTCTGCCCCTTTACA (protein concentration 2 nM)”, “GCTCCATCACCTCCTCTTCCGGTCCCTCCTCTAGGG (protein concentration 2 nM)” is higher in TF binding intensity: 950 for the first, 1160 for the second.

First: GTTCCAGAAACGTCACATCCGGCGCCCGCTCCGCCC (protein concentration 2 nM)
Second: CAGGCTCGACACGGGCGGAACAAACGGGCTCCACTA (protein concentration 2 nM)
The TF binding intensity of the first is higher: 890 for the first, 769 for the second.

Compared with “TATCACTTCTGGCGAAGGAAATGGAAGAATCTATGG (protein concentration 2 nM)”, “CGAGCTTAGAAGGCGCTTCCGATGGGCGGAGTTTAG (protein concentration 2 nM)” is lower in TF binding intensity: 1010 for the first, 742 for the second.

Compared with “GGGAGAGATGGGGCGCGGAAGGAACGAGGCGGGACG (protein concentration 2 nM)”, “GCCTCACAAAAGAACAGGATGTTGTTGATTTGTCAC (protein concentration 2 nM)” is lower in TF binding intensity: 1350 for the first, 828 for the second.

Going from “TTGCCCGTCACTTGAGTTCCGCCTCCTCTGCTCCTC (protein concentration 2 nM)” to “CGTCGCCCGGTCCCGGTTCCGGTCCGCGCTCCGGTC (protein concentration 2 nM)”, the TF binding intensity falls from 922 to 910.

Work on “ATGTGTGTGTTTTTCCTTCCGGTTGCTGTGAGGTGA (protein concentration 2 nM)” yielded a TF binding intensity of 919.
